D1 antagonist = Antagonist of Human D 1 Dopamine Receptor: qHTS | actives 3.2% (n = 360,000) | D(1A) dopamine receptor (Homo sapiens), P21728 | HEK293 TREx D1 cells, calcium flux, dopamine EC80; stronger effect = lower value | activity change, negative = inhibition, % at 10 µM; in the data active means activity change below about -30%; further: on the % scale 0 is the no-effect control and ±100 the full control effect
Target sequence (P21728 whole entry, looked up): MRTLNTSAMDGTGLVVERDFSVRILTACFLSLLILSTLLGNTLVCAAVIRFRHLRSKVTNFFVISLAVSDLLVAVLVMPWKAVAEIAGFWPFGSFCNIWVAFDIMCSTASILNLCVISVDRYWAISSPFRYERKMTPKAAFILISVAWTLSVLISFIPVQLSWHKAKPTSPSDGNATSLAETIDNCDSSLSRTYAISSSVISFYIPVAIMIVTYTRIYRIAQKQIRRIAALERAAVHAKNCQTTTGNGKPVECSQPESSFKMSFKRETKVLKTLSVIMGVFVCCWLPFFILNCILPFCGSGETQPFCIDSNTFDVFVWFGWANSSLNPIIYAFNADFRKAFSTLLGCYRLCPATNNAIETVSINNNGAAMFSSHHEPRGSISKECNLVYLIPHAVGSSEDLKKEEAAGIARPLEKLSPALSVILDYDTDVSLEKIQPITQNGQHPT
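Antagonism measured as reduced calcium response to an EC80 dopamine addition following 180 s compound pre-read; cells were inducible HEK293 Trex D1 plated overnight at 30 C, read kinetically at 1 cycle/sec.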
DRD3 agonist = qHTS of D3 Dopamine Receptor Agonist: qHTS; D(3) dopamine receptor (Homo sapiens), P35462; D3R DiscoveRx beta-arrestin cells, luminescence, 90 min; max activation, %; actives 0.58% (n = 410,000); AID 652048, 2013; in the data active means max activation above about 30%; further: 0% is about no effect
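Agonist-mode cell screen: cells plated at 1500/well and incubated overnight at 37 °C, then exposed to library compounds for 90 min at 37 °C. Detection reagent was added for 30–60 min at room temperature, and luminescence was read.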
D1 potentiator = Potentiators of Human D1 Dopamine Receptor: qHTS; actives 0.036% (n = 360,000); potentiation, % at 10 µM; HEK293 TREx D1 cells, calcium flux, dopamine EC20 potentiation; AID 504651, 2011; D(1A) dopamine receptor (Homo sapiens), P21728; in the data active means potentiation above about 30%; further: 0% is about no effect
D3 antag = qHTS of D3 Dopamine Receptor Antagonist: qHTS; D(3) dopamine receptor (Homo sapiens), P35462; D3R cells, DiscoveRx beta-arrestin luminescence, antagonist mode; stronger effect = lower value; max response, negative = inhibition, %; actives 2.5% (n = 360,000); in the data active means max response below about -50%; inconclusive means no clear call, values can overlap the other calls; further: on the % scale 0 is the no-effect control and ±100 the full control effect
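Cells expressing the human receptor were seeded at 1500 cells/well, incubated overnight at 37 degrees C in 5% CO2, then exposed to library compounds with dopamine controls for 90 minutes at 37 degrees C before luminescent detection.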
D1 agonist = Allosteric Agonists of the Human D1 Dopamine Receptor: qHTS; actives 1% (n = 360,000); AID 504660, 2011; D(1A) dopamine receptor (Homo sapiens), P21728; activation, % at 2 µM; HEK293 T-REx D1 cells, calcium flux, agonist mode; in the data active means activation above about 30%; further: 0% is about no effect
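Tetracycline-induced HEK293 TREx D1 cells, force-coupled to calcium signalling, were dye-loaded with a no-wash calcium kit. Compound was pin-added after a 10 s baseline. Fluorescence was read kinetically at 1 cycle/s for 180 s, with calcium rises flagged as agonism.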
ERG-DNA inh = qHTS for Small Molecule Inhibitors of the ERG Ets/DNA interaction | Transcriptional regulator ERG (Homo sapiens), P11308 | fluorescence polarization, His-ERG Ets domain / labelled DNA | Potency, µM (doses to about 76.9 µM), for the others: at the top dose FP activity, negative = inhibition, most hits filed as inhibitors | actives 0.028% (n = 370,000) | AID 624246, 2012; active means well fitted inhibition curve with a large enough effect in the polarisation, with a control signal flat; inconclusive means small, poorly fitted or top-dose-only effect, or effect the other way, or a change in a side signal; inactive means no such curve, though single readings can be large or run the other way; the % refers to the polarisation;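 further: polarization taken with two DNA probes labelled with fluorescein and Texas red; potency means the concentration at half of the fitted maximal effect; % of control where 0% means no effect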
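His-tagged ERG Ets domain (1 uM in the protein solution; 300mM KCl, 50mM Tris-HCl, 1mM EDTA, 1mM DTT, pH 7.5) received compound, then a probe mix of 5 nM fluorescein-DNA and 100nM Texas-615-DNA. Fluorescence polarization was read for both dyes.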
* = called active by the depositor; ? = inconclusive; · = no result shown; ! = repeats disagree. An excerpt weighted towards active compounds, which were near 6.1% of everything screened.

SMILES	D1 antagonist	DRD3 agonist	D1 potentiator	D3 antag	D1 agonist	ERG-DNA inh
O=C(NC1CCCc2ccccc21)c1cn2ccccc2n1 (stereo unspecified)	12	-1	-7	8	1	-18%
COc1ccc(C(=O)NC(=S)NNC(=O)Cc2cccs2)cc1	3	1	5	-67*	4	-1%
O=C(c1ccc2ccccc2c1)N1CCc2ccccc21	5	-7	-9	-8	7	-4%
COC(=O)CNC(=O)C1CCC(CNS(=O)(=O)c2cccc3nsnc23)CC1 (stereo unspecified)	-33*	-1	2	6	2	-9%
COC(=O)c1ccccc1NC(=O)Cn1cnc([N+](=O)[O-])c1	-89*	-2	-1	10	5	13%
CCOC(=O)c1cnc(-n2nc(C)cc2C)nc1NCc1ccccc1	8	-4	-5	-20	24	-4%
Cc1noc(C)c1CSCC(=O)N(C)CC(=O)Nc1ccccc1Br	-47*	-8	-3	-9	4	1%
Fc1ccc(-c2csc3ncnc(N4CCc5ccccc5C4)c23)cc1	19	46*	7	43	5	-1%
O=C(O)CCNc1ccc(NCCC(=O)O)c2c1C(=O)c1ccccc1C2=O	3	-16	-6	-82*	9	-15%
Cc1ccc(S(=O)(=O)N(C)c2ccc(OCc3cccc(C)c3)cc2)cc1	12	-13	-1	-11	38*	-7%
O=c1[nH]cc(N=Cc2cc(Cl)cc(Cl)c2O)c(=O)[nH]1	7	-7	-2	-67*	7	-6%
CN1C(=O)/C(=C2\SC(N3CCCCCC3)=NC2=O)c2ccccc21	10	2	-3	-67*	1	3%
Cc1cccc(OCC(=O)NCC(=O)N/N=C/c2cc(Br)cc(Br)c2O)c1	-26	-25	3	-81*	3	8%
CCc1ccc(S(=O)(=O)Nc2cccc(-c3ccc(N4CCCCC4)nn3)c2)s1	-8	-1	-1	·	-1	0%
CC(C)(C)c1cccc(Cn2nnc3ccccc32)c1O	-43*	-2	-10	-21	29	4%
COc1ccc(C(=O)NC2CCN(S(=O)(=O)Cc3ccccc3)CC2)c(OC)c1	-3	9	0	-12	1	1%
O=C(Nc1ccn(CCCNCC(c2ccccc2)c2ccccc2)c(=O)n1)OCc1ccccc1	·	-8	·	-30	·	·
CCOC(=O)c1ccccc1NC(=O)CSc1ccc(-c2cccnc2)nn1	5	-1	-3	31	-3	8%
CCN(CC)c1ccc(C=C2C(=O)OC(c3ccccc3)OC2=O)cc1 (stereo unspecified)	-3	-2	0	15	0	35%
CC(C)CN1CCC(=O)N([C@H](CSc2ccc(Br)cc2)c2ccccc2)CC1	-44*	-53	-1	0	2	5%
O=[N+]([O-])c1ccc(CN2CCC(Cc3ccccc3)CC2)cc1	-7	-18	-8	?	2	-13%
Cc1ccccc1CC1(CO)CCCN(Cc2c(C)nn(C)c2Cl)C1 (stereo unspecified)	-33*	-6	-5	-13	17	18%
COc1cc(OC)cc(C(=O)NC(C(=O)Nc2ccc3c(c2)CCC3)C(C)C)c1 (stereo unspecified)	-1	-8	5	-10	8	-5%
N#Cc1nc(-c2ccccc2F)oc1NC1CCCCC1	-34*	-5	·	8	1	0%
O=C(NCCN1CCN(c2ccccc2Cl)CC1)Nc1ccccc1	-8	8	-7	?	-1	1%
SMILES	D1 antagonist	DRD3 agonist	D1 potentiator	D3 antag	D1 agonist	ERG-DNA inh
Cc1cc(C)cc(NC(=O)Nc2cc(S(=O)(=O)N(C)C)ccc2C)c1	-19	-20	-5	?	11	1%
Cc1ccccc1NS(=O)(=O)c1ccc2[nH]cc(C(=O)NC3CCCCC3)c(=O)c2c1	-43*	4	-8	·	3	-2%
COc1ccc(-c2ccc(-c3noc(-c4ccco4)n3)c(OC)n2)cc1	14	37*	-4	28	0	-10%
COc1ccc(CNS(=O)(=O)CCNCCc2ccccc2)cc1	·	-23	·	9	·	4%
COc1ccc(NC(=O)c2cc(S(=O)(=O)N3CCCCC3)cn2C)cc1Cl	14	49*	-3	·	0	-2%
COc1ccc(C)cc1NC(=O)CN(c1ccc(F)cc1)S(C)(=O)=O	2	-3	1	13	-1	-11%
CC1CCN(S(=O)(=O)c2cc(C(=O)Nc3ccc(Br)cc3F)n(C)c2)CC1	-35*	-4	-3	·	8	-3%
Cc1nn(-c2cc(Cl)ccc2Cl)c(C)c1C(=O)O	-19	-7	-1	6	1	5%
O=C(NCCN1CCOCC1)c1ccc(Cl)c(Cl)c1	4	-23	-4	-20	5	0%
N#Cc1nc(-c2ccccc2F)oc1N1CCCCC1	0	-1	2	2	-1	3%
O=C(c1ccc([N+](=O)[O-])cc1[N+](=O)[O-])N1CCc2ccccc21	-11	-13	0	-51*	2	-15%
C=CCNC(=O)Nc1ccc(Br)cc1Cl	1	1	-1	29	2	5%
COc1ccc(N2CCN(C(=O)c3ccc(C(C)(C)C)cc3)CC2)cc1	-3	-21	2	10	3	-7%
Cc1ccc(N(CC(=O)Nc2cc(C)ccc2C)S(C)(=O)=O)cc1	-38*	2	1	-2	3	11%
O=C(/C=C/c1ccco1)OCC1CCCN2CCCCC12 (stereo unspecified)	-7	0	0	-8	4	35%
CNc1nc(NCc2ccccc2)c2ccccc2n1	-37*	-3	-8	19	34*	-1%
CC(=O)N1CCc2cc(S(=O)(=O)N3CCOCC3)ccc21	-14	0	0	15	1	4%
O=C(C1CC1)N1CCN(c2ccnc3cc(Cl)ccc23)CC1	8	2	-1	-68*	5	-2%
CCOC(=O)c1ccc(NC(=O)COc2ccccc2CNC2CCCC2)cc1	-36*	-20	-7	-7	25	2%
